# Inconclusive results are not listed. Where a call stands in place of a potency, no number is given. Active and inactive are the calls of the source. Unless noted, calls follow the shape of the dose curve; as a rule, active = well fitted curve in the direction sought with a large enough effect; inconclusive = small, poorly fitted or top-dose-only effect, or another doubt; inactive = no such curve, though single readings can be large; an effect the other way counts as inactive or inconclusive.
# Tests used:
# [1] = biological target: Glutaminase kidney isoform, mitochondrial (Homo sapiens) (UniProt O94925); assay: qHTS for Inhibitors of Glutaminase (GLS): LOPAC Validation (AID 624146); details: glutaminase enzyme activity inhibition; series mostly up to 46.1 µM;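 also: glutamate product detected by oxidase and peroxidase coupled Amplex red fluorescence gain; nearly all actives have a fitted effect of over 60% in size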
# Sequence of Glutaminase kidney isoform, mitochondrial (Homo sapiens) (O94925 whole entry, looked up, canonical isoform): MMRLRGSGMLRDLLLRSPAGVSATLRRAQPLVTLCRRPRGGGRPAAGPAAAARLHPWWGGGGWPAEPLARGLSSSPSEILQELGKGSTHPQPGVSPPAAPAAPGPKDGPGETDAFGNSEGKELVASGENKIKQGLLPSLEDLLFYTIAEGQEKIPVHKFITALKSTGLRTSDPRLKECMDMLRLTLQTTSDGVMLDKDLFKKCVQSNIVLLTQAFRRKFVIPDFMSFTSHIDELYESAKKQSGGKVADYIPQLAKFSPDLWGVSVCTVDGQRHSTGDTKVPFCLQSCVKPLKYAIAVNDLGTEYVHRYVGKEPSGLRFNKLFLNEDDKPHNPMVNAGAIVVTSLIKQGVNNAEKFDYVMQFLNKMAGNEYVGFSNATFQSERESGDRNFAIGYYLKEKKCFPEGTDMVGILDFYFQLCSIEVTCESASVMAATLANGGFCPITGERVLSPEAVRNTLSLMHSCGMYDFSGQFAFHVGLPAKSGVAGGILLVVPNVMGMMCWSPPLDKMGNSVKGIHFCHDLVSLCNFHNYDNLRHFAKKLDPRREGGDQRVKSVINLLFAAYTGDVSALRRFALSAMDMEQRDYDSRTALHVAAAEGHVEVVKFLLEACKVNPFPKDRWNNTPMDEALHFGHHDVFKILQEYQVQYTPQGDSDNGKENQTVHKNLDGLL
# Summary of the method: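 hKGA in 45 mM KH2PO4 pH 8.2, 0.02% Tween-20 with pin-transferred compounds; 1 mM L-glutamine (stock) plus glutamate oxidase/HRP/Amplex Red coupling added. Fluorescence read initially and after 30 min at RT.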
# [2] = qHTS of Trypanosoma Brucei Inhibitors: LOPAC Validation (AID 624147); details: purified enzyme assay, luminescence, 45 min; series mostly up to 57.5 µM
# Summary of the method: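 Readout: single end-point luminescence (Kinase-Glo Plus, 10 min). Reaction conditions were TbPYK/substrate plus 130 uM ADP, 45 min at RT, pH 7.2 TEA buffer. No-enzyme wells served as controls, and data were normalized before concentration-response fitting.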
# [3] = biological target: Glucagon-like peptide 1 receptor (Homo sapiens) (UniProt P43220); assay: qHTS of GLP-1 Receptor Agonists: LOPAC Validation (AID 624148); details: GLP-1R agonist cell assay; series mostly up to 46.1 µM;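 also: higher luminescence signal means agonism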
# Sequence of Glucagon-like peptide 1 receptor (Homo sapiens) (P43220 whole entry, looked up): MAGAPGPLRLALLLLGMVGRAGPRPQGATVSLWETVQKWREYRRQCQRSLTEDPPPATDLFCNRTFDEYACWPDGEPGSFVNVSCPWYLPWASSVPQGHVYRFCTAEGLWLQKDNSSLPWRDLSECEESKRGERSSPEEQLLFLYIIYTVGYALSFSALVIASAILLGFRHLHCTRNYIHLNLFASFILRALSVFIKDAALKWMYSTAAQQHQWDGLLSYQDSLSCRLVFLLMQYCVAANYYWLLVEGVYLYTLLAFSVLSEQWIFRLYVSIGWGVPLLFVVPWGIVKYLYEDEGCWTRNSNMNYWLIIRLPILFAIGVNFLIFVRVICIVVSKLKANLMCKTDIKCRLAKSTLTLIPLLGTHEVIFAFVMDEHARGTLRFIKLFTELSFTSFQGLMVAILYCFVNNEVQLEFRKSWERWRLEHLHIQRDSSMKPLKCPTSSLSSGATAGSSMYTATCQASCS
# Summary of the method: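 HEK293 cells stably co-expressing GLP-1R and a cAMP-responsive luciferase reporter, plated 12 hours before compound, then incubated 4-6 hr at 37 deg C. Luminescence read 12 min after detection reagent.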
# [4] = qHTS of Nrf2 Activators: LOPAC Validation (AID 624149); details: Nrf2/ARE reporter cell assay; series mostly up to 46.1 µM
# Summary of the method: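 AREc32_Fluc cells, 1000/well in OPTI-MEM with 5% FBS, grown overnight, then exposed to compounds for 24 hr at 37 deg C, 5% CO2. ARE-driven firefly luciferase read by Steady-Glo luminescence after 30 min at RT.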
# [5] = HTS Assay for Allosteric Antagonists of the Human D2 Dopamine Receptor: Hit Validation in HTRF (AID 624455); details: Cells stably expressing D1 dopamine receptor, inhibition mode; series mostly up to 46.1 µM;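 also: stable D1 dopamine receptor cell line scored for blocking the D1 response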
# Summary of the method: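 Hit validation in cells stably expressing the D1 dopamine receptor, run in HTRF format. Compounds were tested for their ability to inhibit the D1-mediated response.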
# [6] = S16 Schwann cell PMP22 intronic element beta-lactamase assay (AID 624044; calls by dose curve; also: nearly all actives have a fitted effect of over 15% in size); details: S16 rat Schwann cells, PMP22 element beta-lactamase FRET, 24 h; ratio activity, negative = inhibition: at 38.3 µM (top of the series)
# Summary of the method: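 Rat S16 Schwann cells with beta-Lac driven by a PMP22 intronic element, compound-treated 24 h at 37 °C. LiveBLAzer FRET B/G read: 460 nm normalized to potassium clavulanate vs DMSO; 535 nm FRET as viability; concentration-effect curves classified.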
# [7] = Cytotoxicity counterscreen for NFkB agonists and antagonists (AID 624476); details: NFkB reporter cell line viability counterscreen; series mostly up to 92.2 µM;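 also: cells exposed to compound for 48 hours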; also: potency is read from the fitted curve at half-maximal effect
# [8] = qHTS Assay for Identification of Small Molecule Agonists for NFkB Signaling Pathway. (AID 624478); details: NFkB pathway reporter cell assay, agonist mode, cells co-stimulated with 10 pM TNF alpha; series mostly up to 46.1 µM
# Summary of the method: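 NFkB-bla ME-180 cells carry a beta-lactamase reporter. They received compound plus TNF alpha at 10 pM final (its EC50) for 5 h at 37 C. Reporter activity was read as 460/530 nm emission ratio after 2 h LiveBLAzer substrate loading.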
# [9] = qHTS Assay for Identification of Small Molecule Antagonists for NFkB Signaling Pathway. (AID 624479; calls by dose curve; also: potency is read from the fitted curve at half-maximal effect); details: NFkB pathway reporter cell assay, antagonist mode; series mostly up to 76.6 µM
smiles,measurement,setting,value
CC[C@H](C)C(=O)O[C@H]1CCC=C2C=C[C@H](C)[C@H](CC[C@@H]3C[C@@H](O)CC(=O)O3)[C@H]21,Potency,[1],inactive
same,outcome,[2],inactive
same,outcome,[3],inactive
same,Potency,[4],inactive
same,outcome,[5],inactive
C#C[C@]1(O)CC[C@H]2[C@@H]3CCc4cc(OC5CCCC5)ccc4[C@H]3CC[C@@]21C,Potency,[6],inactive
CC(=O)N/N=C/c1ccc([N+](=O)[O-])o1,Potency,[6],inactive
Nc1ccn([C@@H]2O[C@H](CO)[C@@H](O)C2(F)F)c(=O)n1,Potency,[7],inactive
same,outcome,[8],inactive
same,Potency,[9],inactive
NCCCC[C@H](N[C@@H](CCc1ccccc1)C(=O)O)C(=O)N1CCC[C@H]1C(=O)O,Potency,[6],inactive
CC(=O)Nc1c(I)cc(I)c(C(=O)O)c1I,Potency,[6],inactive
COc1cccc2c1C(=O)c1c(O)c3c(c(O)c1C2=O)C[C@@](O)(C(=O)CO)C[C@@H]3O[C@H]1C[C@H](N)[C@H](O)[C@H](C)O1,Potency,[7],0.0332 µM (active)
same,outcome,[8],inactive
same,Potency,[9],6.68 µM (active)
CC(C)=CCC1C(=O)N(c2ccccc2)N(c2ccccc2)C1=O,Potency,[6],inactive
CCCCCCCCCCCCCCCC[N+](C)(C)CCN(Cc1ccc(OC)cc1)c1ncccn1,Potency,[6],inactive
C[C@@H]1C(=O)NC2=Nc3cccc(Cl)c3CN21,Potency,[6],inactive
same,Potency,[1],inactive
same,outcome,[2],inactive
same,outcome,[3],inactive
same,Potency,[4],inactive
same,outcome,[5],inactive

# Reference: PubChem BioAssay (NCATS)
